Hit rate of the full screen: of about 52,000 compounds, about 4,300 (8.3%) were called active. The list comes from a sample in which actives are over-represented; it also holds similar structures and randomly drawn compounds. A number with no mark means an inactive call. Cut-off read from the data, not from the text of the source: active = survival mostly below about 52% (no sharp cut-off); inactive = mostly above about 56%.
Each molecule was assayed on DeltatarO mutant (assay: S. aureus survival, RN4220 and DeltatarO strains – OD600, teichoic acid synthesis inhibitors, primary screen (AID 463173)). Settings: S. aureus RN4220 wild type/DeltatarO growth, OD600, 18 h, active compounds read low, screened at 18.75 µg/mL (by protocol).
Molecule Cc1ccc(-c2onc(C)c2C)cc1S(=O)(=O)N1CCc2ccccc21 has a survival of 86%. In the case of COCCn1c(C)cc(O)c(C(c2ccccc2F)N2CCN(c3ccccc3)CC2)c1=O (stereo not drawn), the survival is reported as 79%. CCc1ccc(S(=O)(=O)N(C(C)=O)c2ccc3oc4c(c3c2)CCCC4)cc1 showed a survival of 146%. O=C(c1ccc(F)cc1F)N1CCC(c2nc(-c3ccc(S(=O)(=O)N4CCCC4)cc3)no2)CC1 was tested, and the survival was 97%. O=C(CSc1ncc(CO)n1Cc1ccc(F)cc1)NCc1ccco1 was tested, and the survival was 126%. In the case of CCOC(=O)c1c(NC(=O)/C=C/c2ccc(C(C)C)cc2)sc2c1CCC2, the survival is reported as 56%. With CCn1c2ccccc2c2cc(NC(=O)COc3cc(C)c(Cl)c(C)c3)ccc21 the survival was 50% (active). Molecule COc1ccc(OC)c(NC(=O)C(C)n2c(=O)cc(C)c3c(C)nn(-c4ccccc4)c32)c1 (stereo not drawn) has a survival of 94%. For CCOc1ccc(C2Nc3c(C)cccc3-c3cc(C)nn32)cc1 (stereo not drawn), the survival was 0% (active). In the case of Cc1ccc(Cl)cc1N1CCN(c2nc3ccc(C(=O)c4ccccc4)cc3n3cnnc23)CC1, the survival is reported as -4% (active). With O=S(=O)(Nc1c(F)cccc1F)c1ccc2c(c1)OCCO2 the survival was 63%. COc1ccc(-n2nc3c(N4CCC(C(=O)NCCc5ccccc5)CC4)nnc(C)c3c2C)cc1 gave a survival of 85%. In the case of CCOc1ccc(NCc2nc3ccccc3n2CCOc2ccc(C)cc2)cc1, the survival is reported as 1% (active). For Cc1ccc(OCC(=O)Nc2ccc(S(=O)(=O)N3CCOCC3)cc2)c(C)c1, the survival was 94%. Molecule COc1cc(NC(=O)Cn2c(=O)oc3cc(S(=O)(=O)N4CCCCCC4)ccc32)cc(OC)c1 has a survival of 95%. In the case of CC1(C)CC(NC(=O)CCCC(=O)O)CC(C)(C)N1, the survival is reported as 81%. In the case of CCOc1ccc(Cn2nnc(C(=O)Nc3cccc(SC)c3)c2N)cc1, the survival is reported as 30% (active). COc1ccc(N2CCN(C(=O)C(CC(C)C)NS(=O)(=O)c3ccc4nc(C)sc4c3)CC2)cc1 (stereo not drawn) was tested, and the survival was 77%. For COCCNc1nc2c(S(=O)(=O)c3ccc(C)c(C)c3)nnn2c2ccc(Cl)cc12, the survival was 89%. With CCCSc1ncc(Cl)c(C(=O)Nc2ccc(OC)cc2OC)n1 the survival was 46% (active). COc1cccc(CNc2nc3c(-c4cccc(C)c4)nnn3c3ccccc23)c1 was tested, and the survival was 96%. CC(=O)N1CCc2c(sc3nc(SCC(N)=O)n(-c4ccc(F)c(Cl)c4)c(=O)c23)C1 showed a survival of 75%. Work on COc1ccc(CN2C(=O)N(c3ccc(F)cc3)C(=O)C2CC(=O)Nc2ccccc2)cc1 (stereo not drawn) yielded a survival of 77%. CC(C)CCn1c(=O)c2sccc2n2c(CCCC(=O)NC(C)c3ccccc3)nnc12 (stereo not drawn) gave a survival of 88%. Molecule CCC1CN(C(=O)N2CCC(C(=O)Nc3ccccc3F)CC2)c2ccccc2O1 (stereo not drawn) has a survival of 74%. COc1cc(OC)c(NC(=O)c2cnn(-c3ccccc3)c2-n2cccc2)cc1Cl gave a survival of 84%. In the case of CCc1ccc(CN(Cc2ccco2)C(=O)c2ccc(C)cc2)cc1, the survival is reported as 41% (active). Cc1ccc(N2CCN(C(=O)C3CCN(S(=O)(=O)c4ccc5c(c4)oc(=O)n5C)CC3)CC2C)cc1 (stereo not drawn) gave a survival of 109%. Cc1ccc(-c2ccc(=O)n(CC(=O)NCCc3ccccc3)n2)cc1 showed a survival of 57%. In the case of Cc1ccc(CNC(=O)C2CCCN(c3nn4cc(-c5ccc(C)cc5)nc4s3)C2)cc1 (stereo not drawn), the survival is reported as 93%. With COc1cccc(C2CC(=O)Nc3c2ccc(C)c3C)c1OC (stereo not drawn) the survival was 94%. For Cc1ccc2nc(N(CCCN(C)C)C(=O)c3ccc(Br)s3)sc2c1, the survival was 77%. For Cc1cc2c(cc1S(=O)(=O)N(C)CC(=O)Nc1cccc(C#N)c1)OCC(=O)N2, the survival was -2% (active). For Cc1ccccc1NC(=O)c1c(NC(=O)c2ccco2)sc2c1CCC(C(C)(C)C)C2 (stereo not drawn), the survival was 74%. COc1ccc(C)cc1NC(=O)C1COc2ccccc2C1 (stereo not drawn) showed a survival of 83%. Cc1nc(-c2cccc(NC(=O)Nc3ccccc3C(F)(F)F)c2)no1 was tested, and the survival was 130%. Molecule CCN(CC)c1ccc(C=C2C(=O)OC3(CCCC3)OC2=O)cc1 has a survival of 83%. Cc1c(C(=O)Nc2ccccc2F)sc2nc3n(c(=O)c12)CCC3 gave a survival of 87%. Work on NC1CCN(C(=O)NC2CCCCC2)CC1 yielded a survival of 89%. Cc1nn(CCC(=O)NCc2ccc(Cl)cc2)c(=O)c2nn(-c3ccccc3)c(C)c12 was tested, and the survival was 0% (active). CCc1ccc(CNC(=O)C2COc3ccccc3C2)cc1 (stereo not drawn) gave a survival of 81%. With Cc1ccc(NC(=O)c2ccc(CNS(=O)(=O)c3ccc4c(c3)C(C)(C)C(=O)N4C)cc2)cc1C the survival was 62%. Molecule Cc1ccc2occ(CC(=O)N(Cc3ccc(Cl)cc3)C3CCS(=O)(=O)C3)c2c1 (stereo not drawn) has a survival of 64%. CCC(C(=O)NCc1ccccc1OC)n1nc(C)n2c(cc3occc32)c1=O (stereo not drawn) gave a survival of 80%. For Cc1nn2c(=O)cc(COC(=O)c3cccc(NC(=O)c4ccc(C(C)(C)C)cc4)c3)nc2s1, the survival was 85%. COCCNS(=O)(=O)c1ccc(S(=O)(=O)N2CCCCC2)cc1 gave a survival of 103%. In the case of O=C(NCCc1ccccc1)C1COc2ccccc2C1 (stereo not drawn), the survival is reported as 37% (active). With C=CCn1c(C(NC(=O)c2ccc(Cl)cc2Cl)C(C)C)n[nH]c1=S (stereo not drawn) the survival was 81%. COc1cc(Cl)c(C)cc1NC(=O)Cn1ncc2c1-c1cc(C)ccc1OC2 gave a survival of 58%. In the case of CC(=O)c1ccc(NC(=O)Cn2c(=O)cc(C)c3c(C)nn(-c4cccc(F)c4)c32)cc1, the survival is reported as 81%. Cc1cccc(CSc2ncc(Cl)c(C(=O)Nc3sc4c(c3C(N)=O)CCCC4)n2)c1 showed a survival of 112%. CCOC(=O)c1ccc(N2C(=O)c3n[nH]c(-c4ccco4)c3C2c2ccc(C)cc2)cc1 (stereo not drawn) showed a survival of 69%. CCc1ccc(NC(=O)COC(=O)CCCC2=NS(=O)(=O)c3ccccc3N2)cc1 gave a survival of 109%. For Cc1ccc(-c2c(C)n3c4c(=O)n(C)c(=O)n(C)c4nc3n2CCCO)cc1, the survival was 81%. For COc1ccc(-n2ncc3c(NCCCOC(C)C)ncnc32)cc1, the survival was 0% (active). For Cc1cc(F)ccc1NC(=O)CCS(=O)(=O)c1ccc2c(c1)CC(C)N2C(=O)C1CC1 (stereo not drawn), the survival was 81%. For CC1(c2ccccc2)OC(=O)C(C#N)C12CCCCC2 (stereo not drawn), the survival was 103%. O=C(NC(CO)C(=O)O)c1ccncc1 (stereo not drawn) gave a survival of 94%. Molecule CCn1c(=O)cc(SCC(=O)Nc2cc(Cl)ccc2OC)c2ccccc21 has a survival of 67%. For COc1cccc(-c2cn3c(n2)sc2cc(C(=O)NCCc4ccccc4)ccc23)c1, the survival was 38% (active). COc1cc(C2C(C(=O)Nc3ccccc3C)=C(C)Nc3ncnn32)ccc1OCC(N)=O (stereo not drawn) was tested, and the survival was 82%. CC(C)c1ccc(NC(=O)c2ccc(F)c(S(=O)(=O)N3CCCC3)c2)cc1 showed a survival of 74%. COc1ccc(NC(=O)CN2C(=O)CCn3nc(-c4cccn4C)cc32)cc1Cl was tested, and the survival was 83%.

— PubChem BioAssay AID463173 (ICCB-Longwood Screening Facility, Harvard Medical School, 2010)
